Outcome and AC50 data for five compounds are collected here from PubChem BioAssay (EPA / NIEHS).

By AC50 is commonly meant the concentration giving half of the maximal activity seen.

The target in assay [1] is Nuclear receptor subfamily 1 group I member 3 (Homo sapiens) (UniProt Q14994). The assay is described as follows: ATG_CAR_TRANS: Attagene TRANS-FACTORIAL HepG2 Assay for human Constitutive Androstane Receptor (CAR) (AID 2282969).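 Further: activators raise reporter mRNA above DMSO so AC50 marks induction.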 Conditions: HepG2 Attagene TRANS-FACTORIAL CAR reporter. An outline of the steps: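 Readout is reporter mRNA induction, quantified by fluorescent primer extension and capillary electrophoresis after RT-PCR. Cells were HepG2 transiently carrying chimeric NR-Gal4 constructs with GAL4-UAS reporters, treated for 24 h; activity scored upward from DMSO.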
Nuclear receptor subfamily 1 group I member 3 (Homo sapiens), sequence (Q14994 whole entry, looked up, the tested form may be a part): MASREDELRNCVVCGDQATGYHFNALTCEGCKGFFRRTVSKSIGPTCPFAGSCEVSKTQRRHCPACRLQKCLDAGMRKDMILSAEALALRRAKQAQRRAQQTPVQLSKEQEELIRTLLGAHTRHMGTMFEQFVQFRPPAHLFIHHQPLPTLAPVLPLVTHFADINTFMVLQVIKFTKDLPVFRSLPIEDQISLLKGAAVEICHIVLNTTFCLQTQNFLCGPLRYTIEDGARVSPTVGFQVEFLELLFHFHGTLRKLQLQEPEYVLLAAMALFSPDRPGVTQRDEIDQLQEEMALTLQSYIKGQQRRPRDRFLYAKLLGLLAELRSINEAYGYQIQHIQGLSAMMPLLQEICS

Assay [2] concerns the target Estrogen receptor (Homo sapiens) (UniProt P03372). Put plainly: ATG_ERa_TRANS: Attagene TRANS-FACTORIAL HepG2 Assay for human Estrogen Receptor alpha (ERa) (AID 2282970). The following applies: HepG2 Attagene TRANS ERa GAL4 reporter, mRNA. An outline of the steps:
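HepG2 cells transiently transfected with multiplexed GAL4-UAS reporter units; ERa activity read via exogenous chimeric NR-Gal4 protein. After 24 hour compound exposure, reporter mRNA measured by RT-PCR with 6-FAM labelling and capillary electrophoresis; gain-of-signal fitted relative to DMSO.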

For assay [3], the target named is X-box-binding protein 1 (Homo sapiens) (UniProt P17861). Put plainly: ATG_Xbp1_CIS: Attagene CIS-FACTORIAL HepG2 Assay for human X-box Binding Protein 1 (XBP1) (AID 2282972; active means hit-call score of the fitted dose curve at least 0.9, where 1 is the maximum; inactive means score below 0.9). The following applies: HepG2 XBP1 cis-element reporter, Attagene multiplex; actives raise or lower the signal. An outline of the steps: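 HepG2 cells transiently transfected with multiple cis-element reporter units report endogenous TF activity; 24 h exposure, then reporter mRNA measured by RT-PCR, 6-FAM labelling, HpaI digestion and capillary electrophoresis. Bidirectional fitting versus DMSO.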
X-box-binding protein 1 (Homo sapiens), sequence (P17861 whole entry, looked up): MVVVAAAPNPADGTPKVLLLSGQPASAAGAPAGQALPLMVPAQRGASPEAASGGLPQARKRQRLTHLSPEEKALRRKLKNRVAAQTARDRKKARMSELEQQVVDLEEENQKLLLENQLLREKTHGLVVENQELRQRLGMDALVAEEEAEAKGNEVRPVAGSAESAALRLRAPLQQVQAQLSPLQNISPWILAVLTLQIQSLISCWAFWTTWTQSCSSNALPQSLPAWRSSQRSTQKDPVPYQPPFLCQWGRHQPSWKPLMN

A short description of assay [4]: ATG_GAL4_TRANS: Attagene TRANS-FACTORIAL HepG2 Assay for GAL4 (Internal Marker) (AID 2282976). The following applies: HepG2 Attagene TRANS GAL4 internal marker reporter. An outline of the steps: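 HepG2 cells transiently transfected with multiplexed GAL4-UAS reporter constructs were dosed for 24 h. Reporter mRNA was measured by RT-PCR, 6-FAM primer extension, HpaI digestion and capillary electrophoresis, and gain of signal was fitted relative to DMSO.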

For assay [5], the target named is Estrogen-related receptor gamma (Homo sapiens) (UniProt P62508). The assay is described as follows: ATG_ERRg_TRANS: Attagene TRANS-FACTORIAL HepG2 Assay for human Estrogen-Related Receptor gamma (ERRg) (AID 2282977).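 Further: hits increase reporter signal over DMSO so potencies reflect activators.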 Conditions: HepG2 Attagene TRANS reporter, ERRg transactivation. In short, it runs like this:
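HepG2 cells transiently transfected with multiplexed GAL4-UAS reporter units driven by chimeric NR-Gal4 proteins; 24 h exposure. Reporter mRNA quantified by RT-PCR, fluorescent labelling, HpaI digestion and capillary electrophoresis; gain of signal vs DMSO.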

For assay [6], the target named is Glucocorticoid receptor (Homo sapiens) (UniProt P04150). The assay is described as follows: ATG_GR_TRANS: Attagene TRANS-FACTORIAL HepG2 Assay for human Glucocorticoid Receptor (GR) (AID 2282978).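 Further: activators score as hits since higher reporter transcript over DMSO is fitted.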 Conditions: HepG2 Attagene TRANS GR reporter, mRNA transcription. In short, it runs like this:
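Fluorescent capillary-electrophoresis quantitation of reporter mRNA is the readout, taken 24 h after dosing human HepG2 cells carrying transiently transfected GAL4-UAS reporter units activated by chimeric NR-GAL4 fusions; activity scored as induction over DMSO.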

A short description of assay [7]: ATG_M_06_TRANS: Attagene TRANS-FACTORIAL HepG2 Assay for M06 Transcription Factor (Internal Marker) (AID 2282983). Conditions: HepG2 Attagene TRANS M06 internal marker reporter. In short, it runs like this:
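HepG2 cells transiently transfected with multiplexed GAL4-UAS reporter transcription units; after 24 h compound exposure, reporter mRNA measured by RT-PCR, FAM-labelled primer extension, HpaI digestion and capillary electrophoresis. Gain-of-signal fitted versus DMSO baseline; background control readout.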

In assay [8] the target is Nuclear receptor subfamily 4 group A member 2 (Homo sapiens) (UniProt P43354). The assay is described as follows: ATG_NURR1_TRANS: Attagene TRANS-FACTORIAL HepG2 Assay for human Nuclear Receptor Related Protein 1 (NURR1) (AID 2282985). Conditions: HepG2 Attagene TRANS reporter, mRNA readout. An outline of the steps: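 Transient transfection of HepG2, human liver cells, with multiple GAL4-UAS reporter transcription units. Cells dosed 24 h, RNA isolated, reverse-transcribed, PCR-amplified, FAM-labelled, HpaI-digested, sized by capillary electrophoresis. DMSO served as negative control.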

Assay [9] deals with Transcriptional activator Myb (Homo sapiens) (UniProt P10242). Put plainly: ATG_Myb_CIS: Attagene CIS-FACTORIAL HepG2 Assay for human Myeloblastosis (Myb) Proto-Oncogene Transcription Factor (AID 2282986; active means hit-call score of the fitted dose curve at least 0.9, where 1 is the maximum; inactive means score below 0.9). Conditions: HepG2 Attagene CIS-FACTORIAL Myb reporter transcription; actives raise or lower the signal. An outline of the steps:
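Reporter transcript levels, quantified by fluorescent RT-PCR and capillary electrophoresis, serve as the read-out. Transfected HepG2 cells carrying cis-promoter reporter units are dosed for 24 hours, and curves are fitted bidirectionally against DMSO controls.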

A short description of assay [10]: ATG_NFI_CIS: Attagene CIS-FACTORIAL HepG2 Assay for human Nuclear Factor I (NFI) (AID 2282989; active means hit-call score of the fitted dose curve at least 0.9, where 1 is the maximum; inactive means score below 0.9). The following applies: HepG2 cis-regulatory reporter, NFI response element transcription; actives raise or lower the signal. An outline of the steps:
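Reporter transcripts were measured by RT-PCR with fluorescent primer extension and capillary electrophoresis 24 h post-treatment. HepG2 cells carried transiently transfected cis-regulated reporter constructs reporting endogenous factor activity; gain or loss fitted against DMSO baseline.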

The target of assay [11] is Myc proto-oncogene protein (Homo sapiens) (UniProt P01106). The assay is described as follows: ATG_Myc_CIS: Attagene CIS-FACTORIAL HepG2 Assay for human Myelocytomatosis (Myc) Proto-Oncogene Transcription Factor (AID 2282990; active means hit-call score of the fitted dose curve at least 0.9, where 1 is the maximum; inactive means score below 0.9). The following applies: HepG2, Attagene cis-reporter transcription factor activity; actives raise or lower the signal. An outline of the steps: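 HepG2, transient MRTU transfection (cis promoters, endogenous TFs); 24 h dosing; TriZol RNA → oligo(dT) RT → PCR → 6-FAM primer extension → HpaI cut → CE. Bidirectional fit vs DMSO.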
Myc proto-oncogene protein (Homo sapiens), sequence (P01106 whole entry, looked up): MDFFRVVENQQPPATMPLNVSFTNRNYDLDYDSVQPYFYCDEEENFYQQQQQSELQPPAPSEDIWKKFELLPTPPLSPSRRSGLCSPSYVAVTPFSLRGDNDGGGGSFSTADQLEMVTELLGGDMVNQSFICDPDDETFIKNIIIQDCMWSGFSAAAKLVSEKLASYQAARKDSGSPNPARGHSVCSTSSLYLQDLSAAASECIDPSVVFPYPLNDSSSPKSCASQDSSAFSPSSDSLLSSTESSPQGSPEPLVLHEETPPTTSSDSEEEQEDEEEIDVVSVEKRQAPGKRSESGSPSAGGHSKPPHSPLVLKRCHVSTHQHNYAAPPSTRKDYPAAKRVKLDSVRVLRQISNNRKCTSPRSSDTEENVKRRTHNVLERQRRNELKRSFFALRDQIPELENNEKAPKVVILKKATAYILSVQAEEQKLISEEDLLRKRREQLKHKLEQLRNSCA

The target in assay [12] is Steroid hormone receptor ERR1 (Homo sapiens) (UniProt P11474). The assay is described as follows: ATG_ERRa_TRANS: Attagene TRANS-FACTORIAL HepG2 Assay for human Estrogen-Related Receptor alpha (ERRa) (AID 2282971). The following applies: HepG2 Attagene TRANS reporter, ERRa transactivation. An outline of the steps:
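HepG2 cells transiently transfected with multiplexed GAL4-UAS reporter units reading chimeric ERRa-Gal4 activity; 24 h compound exposure. Reporter mRNA measured by RT-PCR, 6-FAM labelling, HpaI digest and capillary electrophoresis; gain of signal fitted versus DMSO baseline.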

The nature of assay [13]: ATG_M_19_TRANS: Attagene TRANS-FACTORIAL HepG2 Assay for M19 Transcription Factor (Internal Marker) (AID 2282974). The following applies: HepG2 Attagene TRANS-FACTORIAL M19 internal marker reporter. In short, it runs like this:
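Fluorescence of 6-FAM-labelled reporter cDNA fragments, separated by capillary electrophoresis, served as the readout. These derived from HepG2 cells carrying transfected GAL4-UAS reporter units after 24 h dosing, with DMSO as negative control.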

Assay [14] can be described thus: ATG_M_32_TRANS: Attagene TRANS-FACTORIAL HepG2 Assay for M32 Transcription Factor (Internal Marker) (AID 2282984). Conditions: HepG2 Attagene TRANS M32 internal marker reporter. In short, it runs like this:
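Measures reporter mRNA induction in human HepG2 liver cells after 24 h chemical treatment. Transcripts from transiently transfected GAL4-UAS reporter units are amplified, fluorescently labelled and sized by capillary electrophoresis; gain of signal relative to DMSO.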

The target in assay [15] is Nuclear respiratory factor 1 (Homo sapiens) (UniProt Q16656). The assay is described as follows: ATG_NRF1_CIS: Attagene CIS-FACTORIAL HepG2 Assay for human Nuclear Respiratory Factor 1 (NRF1) Orphan Gene (AID 2282987; active means hit-call score of the fitted dose curve at least 0.9, where 1 is the maximum; inactive means score below 0.9). The following applies: HepG2 NRF1 cis-element reporter, Attagene multiplex; actives raise or lower the signal. In short, it runs like this:
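Multiplexed cis-reporter assay, HepG2 cells, 24 h treatment. Total RNA → oligo(dT) RT → PCR with reporter-specific primers → 6-FAM primer extension → HpaI cut → CE. Bidirectional fit vs DMSO.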

The target of assay [16] is Oxysterols receptor LXR-alpha (Homo sapiens) (UniProt Q13133). Put plainly: ATG_LXRa_TRANS: Attagene TRANS-FACTORIAL HepG2 Assay for human Liver X Receptor alpha (LXRa) (AID 2282980). The following applies: HepG2 Attagene TRANS reporter, LXRa transactivation. An outline of the steps:
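HepG2 cells were transiently transfected with multiplexed reporter units driven by chimeric LXRa–GAL4 fusion proteins, then dosed for 24 h. Reporter mRNA was quantified by RT-PCR, fluorescent labelling and capillary electrophoresis; gain of signal fitted against DMSO baseline.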

Assay [17] has as its target Oxysterols receptor LXR-beta (Homo sapiens) (UniProt P55055). The assay is described as follows: ATG_LXRb_TRANS: Attagene TRANS-FACTORIAL HepG2 Assay for human Liver X Receptor beta (LXRb) (AID 2282981). Conditions: HepG2 Attagene TRANS GAL4-LXRb reporter, mRNA. In short, it runs like this: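 Transient transfection HepG2 (multiplexed RTUs, GAL4-UAS); NR-Gal4 chimera; 24 h exposure; RNA → RT-PCR → 6-FAM primer extension → HpaI → CE; increase vs DMSO.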

In assay [18] the target is Androgen receptor (Homo sapiens) (UniProt P10275). The assay is described as follows: ATG_AR_TRANS: Attagene TRANS-FACTORIAL HepG2 Assay for human Androgen Receptor (AR) (AID 2282973). The following applies: HepG2 Attagene TRANS-FACTORIAL AR reporter transcription. In short, it runs like this:
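HepG2 cells transiently transfected with multiplexed GAL4-UAS reporter units and chimeric NR-Gal4 fusion; 24 h compound exposure. Reporter mRNA measured by RT-PCR, 6-FAM labelling, HpaI digestion and capillary electrophoresis; gain-of-signal fitted relative to DMSO baseline.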

Assay [19] concerns the target Bile acid receptor (Homo sapiens) (UniProt Q96RI1). The assay is described as follows: ATG_FXR_TRANS: Attagene TRANS-FACTORIAL HepG2 Assay for Farnesoid X Receptor (FXR) (AID 2282979).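 Further: hits raise reporter mRNA above DMSO so AC50 marks FXR activation.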 The following applies: HepG2 Attagene TRANS FXR-GAL4 reporter transcription. An outline of the steps:
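HepG2 cells transiently transfected with reporter constructs in which a chimeric FXR-GAL4 protein drives a GAL4-UAS reporter; 24 h compound exposure. Reporter mRNA measured by RT-PCR, FAM labelling, HpaI digestion and capillary electrophoresis; gain-of-signal versus DMSO.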

The target of assay [20] is Hepatocyte nuclear factor 4-alpha (Homo sapiens) (UniProt P41235). Put plainly: ATG_HNF4a_TRANS: Attagene TRANS-FACTORIAL HepG2 Assay for human Hepatocyte Nuclear Factor 4 alpha (HNF4a) (AID 2282982). Conditions: HepG2 HNF4a transactivation reporter, mRNA readout. An outline of the steps:
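Readout is fluorescent reporter-transcript fragments resolved by capillary electrophoresis after RT-PCR from HepG2 cells dosed for 24 h. Cells carried transfected GAL4-UAS reporter constructs measuring exogenous NR-GAL4 chimera activity; DMSO served as baseline.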

Molecules are shown by their SMILES. Results filed as inconclusive are left out. Active and inactive are the calls of the source. How the source made its calls, unless noted: active means hit-call score of the fitted dose curve at least 0.9, where 1 is the maximum; inconclusive means response in the unintended direction; inactive means score below 0.9.

Glucocorticoid receptor (Homo sapiens), sequence (P04150 whole entry, looked up, the tested form may be a part): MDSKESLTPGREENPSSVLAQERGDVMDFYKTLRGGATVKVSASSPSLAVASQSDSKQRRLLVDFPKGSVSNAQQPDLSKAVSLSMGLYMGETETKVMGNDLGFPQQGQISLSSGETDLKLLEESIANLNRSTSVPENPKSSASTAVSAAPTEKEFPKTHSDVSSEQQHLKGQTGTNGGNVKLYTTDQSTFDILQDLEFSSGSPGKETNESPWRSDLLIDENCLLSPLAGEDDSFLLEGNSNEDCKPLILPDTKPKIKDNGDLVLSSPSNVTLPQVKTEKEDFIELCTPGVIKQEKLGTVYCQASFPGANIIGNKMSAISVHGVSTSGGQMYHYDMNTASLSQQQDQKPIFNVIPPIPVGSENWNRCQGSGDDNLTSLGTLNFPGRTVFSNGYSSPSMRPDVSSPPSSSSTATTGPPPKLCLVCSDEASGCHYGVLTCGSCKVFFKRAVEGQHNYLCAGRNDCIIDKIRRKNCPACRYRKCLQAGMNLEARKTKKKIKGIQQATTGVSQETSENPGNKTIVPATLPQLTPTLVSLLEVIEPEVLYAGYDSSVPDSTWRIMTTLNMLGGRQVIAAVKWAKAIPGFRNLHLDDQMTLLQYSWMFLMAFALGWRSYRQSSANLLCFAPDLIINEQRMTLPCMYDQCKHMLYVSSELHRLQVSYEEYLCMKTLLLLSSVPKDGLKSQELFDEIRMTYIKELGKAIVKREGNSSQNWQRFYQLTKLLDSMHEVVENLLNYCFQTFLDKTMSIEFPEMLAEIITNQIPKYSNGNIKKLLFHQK
Nuclear respiratory factor 1 (Homo sapiens), sequence (Q16656 whole entry, looked up): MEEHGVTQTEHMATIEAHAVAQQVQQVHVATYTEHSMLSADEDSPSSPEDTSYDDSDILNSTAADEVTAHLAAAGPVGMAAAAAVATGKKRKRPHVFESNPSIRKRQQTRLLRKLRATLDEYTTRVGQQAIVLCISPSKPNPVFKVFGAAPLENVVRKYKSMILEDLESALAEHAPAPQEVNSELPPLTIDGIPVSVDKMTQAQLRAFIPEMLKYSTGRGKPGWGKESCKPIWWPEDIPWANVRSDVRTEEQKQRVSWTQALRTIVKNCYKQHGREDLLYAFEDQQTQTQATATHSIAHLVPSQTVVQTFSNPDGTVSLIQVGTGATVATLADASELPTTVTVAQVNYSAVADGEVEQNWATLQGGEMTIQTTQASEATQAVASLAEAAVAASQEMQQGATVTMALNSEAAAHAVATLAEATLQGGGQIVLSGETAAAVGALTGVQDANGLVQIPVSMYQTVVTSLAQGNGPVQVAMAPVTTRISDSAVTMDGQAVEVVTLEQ
Estrogen-related receptor gamma (Homo sapiens), sequence (P62508 whole entry, looked up, the tested form may be a part): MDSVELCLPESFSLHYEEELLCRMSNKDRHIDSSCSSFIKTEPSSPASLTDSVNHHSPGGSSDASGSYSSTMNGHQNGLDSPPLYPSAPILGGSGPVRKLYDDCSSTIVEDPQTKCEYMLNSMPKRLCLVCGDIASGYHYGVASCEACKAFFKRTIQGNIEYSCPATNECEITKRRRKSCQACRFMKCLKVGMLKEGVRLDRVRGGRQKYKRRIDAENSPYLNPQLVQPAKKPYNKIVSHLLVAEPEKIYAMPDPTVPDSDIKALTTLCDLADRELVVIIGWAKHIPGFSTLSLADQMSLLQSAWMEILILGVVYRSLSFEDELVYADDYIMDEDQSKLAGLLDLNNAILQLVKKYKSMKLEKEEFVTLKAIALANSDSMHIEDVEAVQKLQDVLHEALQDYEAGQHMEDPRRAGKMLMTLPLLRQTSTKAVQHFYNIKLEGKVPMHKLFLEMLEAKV
Estrogen receptor (Homo sapiens), sequence (P03372 whole entry, looked up, the tested form may be a part): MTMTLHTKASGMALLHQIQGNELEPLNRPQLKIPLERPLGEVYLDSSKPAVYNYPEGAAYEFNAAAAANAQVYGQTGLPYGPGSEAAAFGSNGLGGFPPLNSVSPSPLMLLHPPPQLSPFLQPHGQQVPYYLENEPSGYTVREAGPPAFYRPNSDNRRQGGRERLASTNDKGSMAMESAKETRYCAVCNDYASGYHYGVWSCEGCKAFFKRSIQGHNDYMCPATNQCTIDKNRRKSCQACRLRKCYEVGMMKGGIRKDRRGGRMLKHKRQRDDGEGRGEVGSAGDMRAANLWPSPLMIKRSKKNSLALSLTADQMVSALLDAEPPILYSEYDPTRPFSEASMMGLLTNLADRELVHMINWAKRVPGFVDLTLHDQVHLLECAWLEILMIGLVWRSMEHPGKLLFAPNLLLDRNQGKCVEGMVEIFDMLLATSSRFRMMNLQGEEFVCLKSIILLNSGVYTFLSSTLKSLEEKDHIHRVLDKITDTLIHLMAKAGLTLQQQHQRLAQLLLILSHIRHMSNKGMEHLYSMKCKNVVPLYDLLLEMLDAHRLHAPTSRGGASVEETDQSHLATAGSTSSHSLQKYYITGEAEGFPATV
Transcriptional activator Myb (Homo sapiens), sequence (P10242 whole entry, looked up): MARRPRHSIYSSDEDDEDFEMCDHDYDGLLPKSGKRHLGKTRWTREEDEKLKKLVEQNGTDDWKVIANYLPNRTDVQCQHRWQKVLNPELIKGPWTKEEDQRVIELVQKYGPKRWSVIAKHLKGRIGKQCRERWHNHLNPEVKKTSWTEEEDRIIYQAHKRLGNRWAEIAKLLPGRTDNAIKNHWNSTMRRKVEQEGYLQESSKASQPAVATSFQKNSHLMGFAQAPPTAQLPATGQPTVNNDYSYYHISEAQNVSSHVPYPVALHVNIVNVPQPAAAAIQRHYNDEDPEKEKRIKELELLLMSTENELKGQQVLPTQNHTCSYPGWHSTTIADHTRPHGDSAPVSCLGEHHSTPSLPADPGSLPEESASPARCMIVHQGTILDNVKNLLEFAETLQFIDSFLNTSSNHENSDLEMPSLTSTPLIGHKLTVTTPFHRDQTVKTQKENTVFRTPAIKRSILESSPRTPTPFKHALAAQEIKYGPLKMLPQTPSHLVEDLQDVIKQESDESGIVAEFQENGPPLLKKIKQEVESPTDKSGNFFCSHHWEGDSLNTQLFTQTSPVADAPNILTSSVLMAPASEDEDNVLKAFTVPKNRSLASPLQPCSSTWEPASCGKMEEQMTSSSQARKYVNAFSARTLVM
Bile acid receptor (Homo sapiens), sequence (Q96RI1 whole entry, looked up, the tested form may be a part): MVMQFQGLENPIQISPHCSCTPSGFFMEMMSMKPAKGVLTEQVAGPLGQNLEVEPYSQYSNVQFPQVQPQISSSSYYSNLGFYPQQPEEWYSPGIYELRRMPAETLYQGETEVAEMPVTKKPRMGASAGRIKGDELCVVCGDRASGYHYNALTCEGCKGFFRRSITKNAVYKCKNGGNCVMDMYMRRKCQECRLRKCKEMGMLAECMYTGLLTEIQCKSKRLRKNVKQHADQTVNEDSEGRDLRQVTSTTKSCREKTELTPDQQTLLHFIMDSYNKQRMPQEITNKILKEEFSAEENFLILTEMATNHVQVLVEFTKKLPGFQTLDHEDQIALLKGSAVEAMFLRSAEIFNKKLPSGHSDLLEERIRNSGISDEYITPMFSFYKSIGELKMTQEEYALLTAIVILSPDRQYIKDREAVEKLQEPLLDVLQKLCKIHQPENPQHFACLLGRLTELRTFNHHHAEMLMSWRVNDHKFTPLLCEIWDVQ
Steroid hormone receptor ERR1 (Homo sapiens), sequence (P11474 whole entry, looked up, the tested form may be a part): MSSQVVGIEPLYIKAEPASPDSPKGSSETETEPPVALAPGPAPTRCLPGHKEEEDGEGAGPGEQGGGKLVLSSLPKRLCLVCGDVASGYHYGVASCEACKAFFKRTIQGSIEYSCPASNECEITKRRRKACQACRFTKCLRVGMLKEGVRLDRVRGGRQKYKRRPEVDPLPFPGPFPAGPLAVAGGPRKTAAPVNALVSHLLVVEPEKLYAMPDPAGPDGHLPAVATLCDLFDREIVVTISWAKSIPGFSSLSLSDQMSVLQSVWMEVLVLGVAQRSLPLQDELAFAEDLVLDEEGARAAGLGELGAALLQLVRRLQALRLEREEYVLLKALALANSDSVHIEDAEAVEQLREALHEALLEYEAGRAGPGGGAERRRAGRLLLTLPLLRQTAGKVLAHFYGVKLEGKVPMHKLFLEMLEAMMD

Turning to `Oc1cccc(-c2ccccc2)c1`, the call in [1], in assay [3], in [4], in [5], in assay [6] and in [7] was inactive. In addition, the call in assay [8], in [9] and in assay [11] was inactive. Besides, the concentration at half-maximal activity (AC50) was 6.57 µM (active) in [2] and 139 µM (active) in [10].
As to `CC(c1ccc(O)cc1)c1ccc(O)cc1`, the result in assay [1], in [12], in assay [13], in assay [5], in assay [6] and in [14] was inactive. Also, the call in assay [9], in assay [15], in assay [10] and in assay [11] was inactive. Also, the half-maximal activity concentration (AC50) in assay [3] was 130 µM (active).
For the compound `CC(C)(c1ccccc1)c1cc(-n2nc3ccccc3n2)c(O)c(C(C)(C)c2ccccc2)c1`, the call in assay [1], in assay [2], in assay [3], in [16], in [17] and in assay [7] was inactive. For the same compound, the compound was classed as inactive in assay [9], in assay [15], in [10] and in assay [11].
In the case of `CCCCOP(=O)(CCCC)OCCCC`, the outcome in assay [1], in assay [12], in assay [3], in assay [18], in assay [13] and in assay [4] was inactive. Also, the call in [5], in assay [6], in assay [19], in assay [20], in assay [7] and in assay [14] was inactive. Besides, the outcome in assay [9], in assay [15], in assay [10] and in [11] was inactive.
For the compound `CC(C)(c1ccc(O)c(-c2ccccc2)c1)c1ccc(O)c(-c2ccccc2)c1`, the compound was classed as inactive in assay [1], in assay [2], in [19], in assay [7], in assay [14] and in assay [8]. Also, the call in [9], in [15], in assay [10] and in assay [11] was inactive. In [3], the AC50 was 4.92 µM (active).
